Test [1] is described as follows: P-glycoprotein substrates identified in KB-8-5-11 adenocarcinoma cell line, qHTS therapeutic library screen (AID 1346987). Also: nearly all actives have a fitted effect of over 65% in size. As to activity change, negative = cytotoxicity: series mostly up to about 44 µM; % is scaled to controls: 0 for no effect and ±100 for the full control effect. Summed up: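 P-gp-mediated resistance screen: KB-8-5-11 cells treated 72 h with compounds in dose-response. CellTiter-Glo viability.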
Test [2] is described as follows: NS1 protein of Zika virus - qHTS assay to identify small molecule inhibitors in human HEK 293 cells (AID 1347053). Also: nearly all actives have a fitted effect of over 55% in size. Summed up: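 Following 20 h seeding, HEK 293 cells took compound, then 1 h later ZIKV MR766 (MOI = 0.5). Incubation ran 24 h at 37 C before TR-FRET detection of NS1; a drop in signal indicates inhibition.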
For orientation: In qHTS, concentration-response curves come from the screen itself.

The nature of test [3]: qHTS of pediatric cancer cell lines to identify multiple opportunities for drug repurposing: Primary screen for SJ-GBM2 cells (AID 1347091).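 As to activity change, negative = cytotoxic: plate controls were DMSO neutral control for no effect and bortezomib for full effect.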 Summed up:
(§1)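 Cell viability, CellTiter-Glo luminescence; 500-1,000 cells/well, 8- or 11-point titration, 48 h compound exposure at 37 degrees C, 5% CO2. Controls: DMSO neutral, bortezomib 2.3 µM final as positive.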

A short description of test [4]: qHTS of pediatric cancer cell lines to identify multiple opportunities for drug repurposing: Primary screen for BT-37 cells (AID 1347094).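 As to activity change, negative = cytotoxic: series mostly up to about 57 µM; plate controls were DMSO for no effect and bortezomib for full effect.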 Summed up:
(§2)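 Viability was measured as metabolically active cells after 48 hours of treatment, read by CellTiter-Glo luminescence. Compounds were tested at multiple final concentrations, giving concentration-response curves.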

Test [5] can be described thus: qHTS of pediatric cancer cell lines to identify multiple opportunities for drug repurposing: Primary screen for U-2 OS cells (AID 1347096). Also: nearly all actives have a fitted effect of over 50% in size.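 As to activity change, negative = cytotoxic: plate controls were DMSO wells for no effect and bortezomib positive control wells for full effect.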 Summed up: (§3)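 Cells (500-1,000/well) rested 5 h, then received compounds for 48 h; metabolically active cells were measured by CellTiter-Glo luminescence. Final concentrations spanned up to 46 µM (MIPE, 11-point) or 0.59 nM-46 µM (NPC, 8-point) in primary screens, 11-point in follow-ups.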

Test [6] can be described thus: qHTS of pediatric cancer cell lines to identify multiple opportunities for drug repurposing: Primary screen for A673 cells (AID 1347092). Also: nearly all actives have a fitted effect of over 45% in size. As to activity change, negative = cytotoxic: % is scaled to controls: 0 for no effect and ±100 for the full control effect. Put shortly:
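Cells are plated, rested 5 h, dosed by pintool, incubated 48 h, then lysed with CellTiter-Glo and read by luminescence. DMSO is the neutral control; bortezomib at 2.3 uM final is the positive control.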

Test [7] can be described thus: qHTS of pediatric cancer cell lines to identify multiple opportunities for drug repurposing: Primary screen for NB-EBc1 cells (AID 1347095).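 As to activity change, negative = cytotoxic: plate controls were DMSO neutral control for no effect and bortezomib for full effect.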 Summed up: as §2
Test [8] can be described thus: qHTS of pediatric cancer cell lines to identify multiple opportunities for drug repurposing: Primary screen for SK-N-SH cells (AID 1347098). Also: nearly all actives have a fitted effect of over 65% in size. As to activity change, negative = cytotoxic: % is scaled to controls: 0 for no effect and ±100 for the full control effect. Put shortly: as §3
The nature of test [9]: qHTS of pediatric cancer cell lines to identify multiple opportunities for drug repurposing: Primary screen for TC32 cells (AID 1347089). Also: nearly all actives have a fitted effect of over 60% in size. As to activity change, negative = cytotoxic: % is scaled to controls: 0 for no effect and ±100 for the full control effect. Put shortly:
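Measured quantity: luminescence from CellTiter-Glo, reflecting metabolically active TC32 cells following 48 h of compound. Curves came straight from multi-point titrations, with 8 or 11 points in primary and 11 in confirmatory screening.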

Test [10] is described as follows: qHTS of pediatric cancer cell lines to identify multiple opportunities for drug repurposing: Primary screen for DAOY cells (AID 1347090). Also: nearly all actives have a fitted effect of over 55% in size.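 As to activity change, negative = cytotoxic: series mostly up to about 46 µM; plate controls were DMSO for no effect and bortezomib for full effect.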 Summed up:
as §1

A short description of test [11]: qHTS of pediatric cancer cell lines to identify multiple opportunities for drug repurposing: Primary screen for SK-N-MC cells (AID 1347093).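 As to activity change, negative = cytotoxic: series mostly up to about 46 µM; plate controls were DMSO neutral control for no effect and bortezomib for full effect.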 Put shortly:
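Metabolically active cells were quantified by ATP-dependent luminescence (CellTiter-Glo, 15 min at room temperature) following 48 h treatment. Cells had been plated at 500-1,000 per well and settled for 5 h beforehand.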

A short description of test [12]: qHTS of pediatric cancer cell lines to identify multiple opportunities for drug repurposing: Primary screen for Saos-2 cells (AID 1347097). Also: nearly all actives have a fitted effect of over 40% in size. Summed up:
as §2

Values joined by “and” are separate entries in the source; they are usually repeats but may differ in a detail not shown here. Identical values can stand only once. Inconclusive results are not listed. Unmarked numbers belong to inactive results. Active and inactive are the calls of the source. Calls follow the shape of the dose curve; as a rule, active = well fitted curve in the direction sought with a large enough effect; inconclusive = small, poorly fitted or top-dose-only effect, or another doubt; inactive = no such curve, though single readings can be large; an effect the other way counts as inactive or inconclusive.
Potency is read from the fitted curve at half-maximal effect.

`OC[C@H]1O[C@@H](OCCc2ccc(O)cc2)[C@H](O)[C@@H](O)[C@H]1O`: the Potency result in test [1], in [2], in test [3], in test [4] and in test [5] was “inactive” in each case.

Regarding `CN1[C@H]2CC[C@H]1CC(OC(=O)c1c[nH]c3ccccc13)C2` (stereo partly specified), the Potency entry in test [1], in test [2], in test [3], in [6], in test [4] and in test [7] was “inactive” in each case. Also, the Potency entry in [5] was “inactive”. Besides, in [8], the Potency was 24.1 µM (active).

`CO[C@H]1C=CO[C@@]2(C)Oc3c(C)c(O)c4c(O)c(c(C=NN5CCN(C)CC5)c(O)c4c3C2=O)NC(=O)C(C)=CC=C[C@H](C)[C@H](O)[C@@H](C)[C@@H](O)[C@@H](C)[C@H](OC(C)=O)[C@H]1C`: the activity change, negative = cytotoxicity in test [1] was 0.164% [at 9.29 µM]. The activity change, negative = cytotoxic was 6.56% [at 9.17 µM] in test [9]; -7.74% [at 9.22 µM] in [10]; 4.67% [at 9.22 µM] in test [3]; 0.264% [at 9.22 µM] in test [6]; -7.84% [at 9.22 µM] in test [7]; -1.44% [at 9.22 µM] in test [5]. For the same compound, the activity change, negative = cytotoxic in test [8] is -10.6% [at 11.4 µM].

As to `C[C@H]1[C@H](O)O[C@@H]2O[C@@]3(C)CC[C@@H]4[C@H](C)CC[C@@H]1[C@@]24OO3`, the Potency was 18.7 µM (active) in test [1]; 26.4 µM (active) in [2]; 7.43 µM (active) in test [6]; 1.05 µM (active) in test [11]; 3.72 µM (active) in [7].

For the compound `CCn1c(-c2nonc2N)nc2cncc(CNC3CCNCC3)c21`, the Potency result in [1], in test [2], in [11], in test [4] and in [5] was “inactive” each time. Besides, the Potency in test [6] was 14.8 µM (active); in test [12], 11.8 µM (active); in test [8] it was 24.1 µM (active).

Turning to `COc1cc(CNC(=O)CCCCC=CC(C)C)ccc1O`, the Potency entry in test [1], in test [2], in [3], in test [11], in test [4] and in test [7] was “inactive” in each case. Further, the Potency result in test [5] is “inactive”.

On to `CN(C)CC[C@H](CSc1ccccc1)Nc1ccc(S(=O)(=O)NC(=O)c2ccc(N3CCN(Cc4ccccc4-c4ccc(Cl)cc4)CC3)cc2)cc1[N+](=O)[O-]`, for which the Potency entry in test [1] and in [2] was “inactive” each time. Besides, the Potency in [3] was 0.0833 µM (active); in test [6], 3.72 µM (active); in test [11], 0.0148 µM (active); in [7] it was 0.0418 µM (active); in test [5], 14.8 µM (active); in test [12] it was 9.35 µM (active). Moreover, in test [8], the Potency is 7.64 µM (active).

Turning to `CCNC(=O)c1noc(-c2cc(C(C)C)c(O)cc2O)c1-c1ccc(CN2CCOCC2)cc1`, the Potency in [1] was 0.0731 µM (active); in test [9], 0.165 µM (active); in test [10] it was 0.235 µM (active); in test [3], 0.332 µM (active); in [6] it was 0.148 µM (active); in [11], 0.0526 µM (active). For the same compound, the Potency was 0.137 µM (active) in test [4], 0.296 µM (active) in test [7] and 0.152 µM (active) in test [8].

For the compound `O[C@@H](COc1cccc2ncccc12)CN1CCN(C2c3ccccc3[C@@H]3[C@H](c4ccccc42)C3(F)F)CC1` (stereo partly specified), the Potency result in [1] and in [9] was “inactive” in each case. Further, the Potency in test [10] was 11.8 µM (active); in test [3] it was 3.35 µM (active); in test [6], 14.8 µM (active); in test [7], 4.73 µM (active); in test [8] it was 15.2 µM (active).

Regarding `CCc1cccc(CC)c1NC(=O)N1Cc2[nH]nc(NC(=O)c3ccc(N4CCN(C)CC4)cc3)c2C1`, the Potency entry in test [1], in test [2], in [4] and in test [7] was “inactive” each time. The Potency in [6] is 14.8 µM (active); in [11], 0.833 µM (active); in test [12], 1.18 µM (active); in test [8], 6.07 µM (active).

In the case of `CC(=O)N1CCN(c2ccc(OCc3nn(C)c(C)c3-c3cccc4c(CCCOc5cc(C)c(Cl)c(C)c5)c(C(=O)O)n(Cc5cccnc5)c34)cc2)CC1`, the Potency entry in test [1], in [2] and in test [5] was “inactive” each time. In addition, the Potency in test [10] is 18.7 µM (active); in [3] it was 23.5 µM (active); in test [6] it was 14.8 µM (active); in [4] it was 24.3 µM (active); in test [7] it was 14.8 µM (active); in [12] it was 18.7 µM (active).

In the case of `O=C(c1ccc(C(=O)N2CCC(N3CCCC3)CC2)c(Nc2ccccc2)c1)N1CCC(N2CCCC2)CC1`, the Potency entry in test [1], in test [2], in test [6], in test [4], in test [7] and in [12] was “inactive” each time. Besides, the Potency entry in test [8] is “inactive”.

For the compound `COc1cc2nccc(Oc3ccc(NC(=O)Nc4cc(C)on4)c(Cl)c3)c2cc1OC`, the Potency is 11.8 µM (active) and 13 µM (active) in [1]; 5.9 µM (active) in test [10]; 14.8 µM (active) in [3]; 13.2 µM (active) in test [7]; 14.8 µM (active) in test [12]; 19.2 µM (active) in test [8].

Consider `CC(C)C[C@@H](C(=O)N[C@H](C(=O)OC1CCCC1)c1ccccc1)[C@H](O)C(=O)NO`, for which the Potency in test [1] is 20.9 µM (active); in test [3], 20.9 µM (active); in [6] it was 14.8 µM (active); in test [4] it was 24.3 µM (active); in test [7], 18.7 µM (active); in test [12], 16.6 µM (active). For the same compound, the Potency entry in test [9] and in test [5] was “inactive” throughout.

For `Cc1cccc(-c2[nH]c(C(C)(C)C)nc2-c2ccc3c(c2)OCO3)n1`, the Potency is 10.3 µM (active) in [1]; 4.69 µM (active) in test [3]; 4.69 µM (active) in test [6]; 6.11 µM (active) in test [4]; 0.418 µM (active) in [12]; 30.4 µM (active) in test [8].

Consider `CCCCC(F)(F)[C@@]1(O)CC[C@H]2[C@H](CC(=O)[C@@H]2CCCCCCC(=O)O)O1`, for which the Potency entry in test [2], in test [9], in test [10], in test [3], in test [6] and in test [11] was “inactive” in each case. Besides, the Potency entry in test [4], in [7], in [5], in test [12] and in test [8] was “inactive” in each case.

These data come from PubChem BioAssay (NCATS).
